# According to PubChem BioAssay (NCATS):
# Results filed as inconclusive are left out. Entries that show only a call come without a potency. Calls of active or inactive are those of the source. Unless noted, calls follow the shape of the dose curve; as a rule, active = well fitted inhibition curve with a large enough effect; inconclusive = small, poorly fitted or top-dose-only effect; inactive = no such curve, though single readings can be large or run the other way.
# How the values were obtained:
# [1] = qHTS assay for measurement of the activity of small molecule inhibitors on Zika virus induced Caspase-3 activity in human iPSC derived neural progenitor cells (hNPCs) (AID 1224857); also: nearly all actives have a fitted effect of over 65% in size
# In short: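 Cells were plated at 350 per well and grown 16 to 20 hours. Compound pretreatment lasted one hour, after which ZIKV (2 FFU/cell) was added for 6 hours. Percent inhibition was normalized between uninfected and infected controls.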
# [2] = qHTS assay for measurement of the activity of small molecule inhibitors on Zika virus induced Caspase-3 activity in human astrocytoma cells (AID 1224859)
# In short: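 Percent inhibition of virus-induced caspase-3/7 signal is calculated against uninfected and ZIKV-infected control cells. Cells are SNB-19, infected at 2 FFU/cell for 6 h after 1 h compound exposure.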
# [3] = qHTS profiling of the MIPE4 collection as inhibitors of Plasmodium falciparum (3D7) proliferation (AID 743344; call rule not given here); conditions: P. falciparum 3D7 in erythrocytes, SYBR Green DNA fluorescence, 72 h; at 28.5 µM (top of the series)
# In short: (§1)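 Erythrocytes infected with P. falciparum (0.3% parasitemia, 2.5% hematocrit) incubated with compounds 72 h at 37 C, 5% CO2. Lysis with saponin/Triton buffer containing SYBR Green I, overnight at room temperature in the dark; DNA fluorescence (485/535 nm) normalised to 0.29 uM artemisinin and DMSO.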
# [4] = qHTS profiling of the MIPE4 collection as inhibitors of Plasmodium falciparum (DD2) proliferation (AID 743345; call rule not given here); conditions: P. falciparum Dd2 in erythrocytes, SYBR Green DNA, 72 h; at 28.5 µM (top of the series)
# In short: as §1
# [5] = qHTS profiling of the MIPE4 collection as inhibitors of Plasmodium falciparum (DD2) proliferation (Rep 2) (AID 743346; call rule not given here); conditions: P. falciparum Dd2 in erythrocytes, SYBR Green DNA, 72 h; at 28.5 µM (top of the series)
# In short: as §1
# [6] = qHTS profiling of the MIPE4 collection as inhibitors of Plasmodium falciparum (HB3) proliferation (AID 743347; call rule not given here); conditions: P. falciparum HB3 in erythrocytes, SYBR Green DNA, 72 h; at 28.5 µM (top of the series)
# In short: as §1
smiles,measurement,setting,value
O=C1C=CC(=O)C=C1,Potency,[1],inactive
same,outcome,[2],inactive
Nc1cc2c(ncn2CCOCP(=O)(O)O)c(=O)[nH]1,Potency,[1],inactive
NCC(CP(=O)(O)O)c1ccc(Cl)cc1 (configuration not stated),Potency,[1],inactive
same,outcome,[2],inactive
C#CCN[C@H](C)Cc1ccccc1,Potency,[1],inactive
same,outcome,[2],inactive
C[C@H](N)CN1CCc2ccc(Br)cc21,Potency,[1],inactive
same,outcome,[2],inactive
O=C(NC1CN2CCC1CC2)c1cc2ccoc2cn1 (configuration not stated),Potency,[1],inactive
N[C@@]1(C(=O)O)CC[C@@H](C(=O)O)C1,Potency,[1],inactive
same,outcome,[2],inactive
CO[C@H]1CC=C2CCN3CCC4=C(CC(=O)OC4)[C@]23C1,Potency,[1],inactive
same,outcome,[2],inactive
CC(N)Cc1c[nH]c2ccc(O)cc12 (configuration not stated),Potency,[1],inactive
same,outcome,[2],inactive
C[N+]1(C)CCN(c2ccccc2)CC1,Potency,[1],inactive
same,outcome,[2],inactive
COc1ccc2c(c1)C13CCCCC1C(C2)N(C)CC3 (configuration not stated),Potency,[1],inactive
same,outcome,[2],inactive
Cc1sc2ccccc2c1CC1=NCCN1,Potency,[1],inactive
same,outcome,[2],inactive
O=C1CC[C@@]2(O)C3Cc4ccc(O)c5c4C2(CCN3CC2CC2)[C@H]1O5 (some centres not stated),Potency,[1],inactive
same,outcome,[2],inactive
NNC(=O)c1ccc(O)cc1,Potency,[1],inactive
same,outcome,[2],inactive
CCCN1CCc2cc(O)cc3c2[C@H]1Cc1ccc(O)c(O)c1-3,Potency,[1],inactive
same,outcome,[2],inactive
NC(N)=NOCC[C@H](N)C(=O)O,Potency,[1],inactive
same,outcome,[2],inactive
CN1CCC(c2c[nH]c3ccc(O)cc23)CC1,Potency,[1],inactive
same,outcome,[2],inactive
CCCN(CCC)[C@H]1CCc2c(F)ccc(O)c2C1,Potency,[1],inactive
same,outcome,[2],inactive
O=[N+]([O-])c1ccc2nc(N3CCNCC3)ccc2c1,Potency,[1],inactive
same,outcome,[2],inactive
NCC(O)c1cc(O)c(O)cc1F (configuration not stated),Potency,[1],inactive
same,outcome,[2],inactive
C[N+]1(C)CCOC(O)(c2ccc(-c3ccc(C4(O)C[N+](C)(C)CCO4)cc3)cc2)C1 (configuration not stated),Potency,[1],inactive
same,outcome,[2],inactive
CCCN(CCC)C1Cc2cc(OC)c(OC)cc2C1,Potency,[1],inactive
same,outcome,[2],inactive
CCS(=O)(=O)Nc1cccc(C(=C2CCCCC2)c2cnc[nH]2)c1,Potency,[1],inactive
same,outcome,[2],inactive
CCCn1c(=O)c2[nH]c(C3CCCC3)nc2n(CCCOC(=O)c2ccc(S(=O)(=O)F)cc2)c1=O,Potency,[1],inactive
same,outcome,[2],inactive
c1ccc2c(N3CCNCC3)cccc2c1,Potency,[1],inactive
same,outcome,[2],inactive
Cc1[nH]c2ccc(O)cc2c1CCN,Potency,[1],inactive
same,outcome,[2],inactive
C=CCN1CCC23c4c5ccc(O)c4O[C@H]2C(=O)CC[C@@]3(O)C1C5 (some centres not stated),Potency,[1],inactive
same,outcome,[2],inactive
CN1CCc2cccc(Cl)c2CC1,Potency,[1],inactive
same,outcome,[2],inactive
NC(=O)COc1c(F)cc(SCCNS(=O)(=O)c2ccccc2)cc1F,Potency,[1],inactive
same,outcome,[2],inactive
C[N+](C)(C)CCOC(=O)CBr,Potency,[1],inactive
same,outcome,[2],inactive
CN1C2CCC1CC(OC(c1ccccc1)c1ccccc1N)C2 (configuration not stated),Potency,[1],inactive
same,outcome,[2],inactive
NCCc1c[nH]c2ccc(C(N)=O)cc12,Potency,[1],inactive
same,outcome,[2],inactive
CCCN(CCC)CCc1ccc(O)c(O)c1,Potency,[1],inactive
same,outcome,[2],inactive
CCCN1CCC[C@@H](c2cccc(O)c2)C1,Potency,[1],inactive
same,outcome,[2],inactive
O=[N+]([O-])/C=C/c1ccc2c(c1)OCO2,Potency,[1],inactive
same,outcome,[2],inactive
CC(N)[C@H](O)c1ccc(O)c(O)c1 (some centres not stated),Potency,[1],inactive
same,outcome,[2],inactive
CC(C)(C)c1cc(C=C(C#N)C#N)cc(C(C)(C)C)c1O,Potency,[1],inactive
same,outcome,[2],inactive
CC(C)(C)c1o[nH]c(=O)c1CC(N)C(=O)O (configuration not stated),Potency,[1],inactive
same,outcome,[2],inactive
c1ccc2cc(CC3=NCCN3)ccc2c1,Potency,[1],inactive
same,outcome,[2],inactive
C[N+]1(C)CCc2cc3c(cc2[C@H]1[C@@H]1OC(=O)c2c1ccc1c2OCO1)OCO3,Potency,[1],inactive
same,outcome,[2],inactive
O=S1(=O)N(CCN2CC=C(c3c[nH]c4cc(F)ccc34)CC2)c2cccc3c2N1CCC3,Potency,[1],inactive
same,outcome,[2],inactive
CCOC(=O)c1ncn2c1[C@@H]1CCCN1C(=O)c1cc(OC)ccc1-2,Potency,[1],inactive
same,outcome,[2],inactive
Oc1ccc2c3c1O[C@H]1c4oc5ccccc5c4C[C@@]4(O)C(C2)N(CC2CC2)CCC314 (some centres not stated),Potency,[1],inactive
same,outcome,[2],inactive
CC1(C(=O)O)C2CCC(O2)C1(C)C(=O)O (configuration not stated),Potency,[1],inactive
same,outcome,[2],inactive
NC(Cc1cc(O)c(O)cc1O)C(=O)O (configuration not stated),Potency,[1],inactive
same,outcome,[2],inactive
NNC(N)=O,Potency,[1],inactive
same,outcome,[2],inactive
Nc1ccc(CCN2CCN(c3cccc(C(F)(F)F)c3)CC2)cc1,Potency,[1],inactive
same,outcome,[2],inactive
Oc1ccc2c3c1O[C@H]1c4[nH]c5ccccc5c4C[C@@]4(O)C(C2)N(CC2CC2)CCC314 (some centres not stated),"parasite growth, % of DMSO control",[3],5.78%
same,"parasite growth remaining, % of DMSO control (lower = more inhibition)",[4],28.3%
same,"parasite growth, % of control (lower = inhibition)",[5],12.6%
same,"growth, % of control",[6],5.24%
same,Potency,[1],inactive
same,outcome,[2],inactive
Cc1cc([C@@H]2CCCN2C)on1,Potency,[1],inactive
same,outcome,[2],inactive
OC1CCCCC1N1CCC(c2ccccc2)CC1 (configuration not stated),Potency,[1],inactive
same,outcome,[2],inactive
